Measured values taken from PubChem BioAssay (Tox21).
Records with an inconclusive call do not appear. Where a call stands in place of a potency, no number is given. Calls of active or inactive are those of the source. The rule behind the calls is not given here.

Assay: qHTS assay to identify small molecule antagonists of the estrogen related receptor signaling pathway with the pleiotropic PPARgamma coactivator (PGC) from Tox21 10K library (AID 1224841); note: actives are mostly falling curves and most rising ones were filed inactive; nearly all actives have a fitted effect of over 50% in size
Details: PGC/ERR reporter cell line, ONE-Glo luciferase, 18 h; series mostly up to 92.4 µM
Source text: U.S. Tox21 Program National Center for Advancing Translational Sciences [NCATS] NIH Chemical Genomics Center [NCGC] U.S. Environmental Protection Agency [EPA] National Institutes of Environmental Health Sciences [NIEHS] National Toxicology Program [NTP] U.S. Food and Drug Administration [FDA] Tox21 Assay Overview: Estrogen related receptors (ERRs), the first orphan nuclear receptors discovered, play an important role in the control of cellular energy metabolism. ERRs are required for high-energy production in response to the environmental challenges. The pleiotropic PPARgamma coactivator (PGC) is a major partner of ERR and a key regulator in energy homeostasis. Together they have been implicated in the etiology of metabolic disorders such as Type 2 diabetes and metabolic syndrome. ERR-alpha was also identified as an adverse marker for breast cancer progression; ERR-alpha-positive tumors have a poor prognosis. To screen and to identify environmental compounds that perturb the ERR and PGC/ERR signaling pathways could provide valuable information for potential therapeutic or preventive measures in the treatment of metabolic disease. For identifying PGC/ERR antagonists, PGC/ERR cell line (provided by NTP) has been used to screen Tox21 10K library.
Tox21 Assay Protocol Summary: The PGC/ERR cells were dispensed at 2,000 cells/5 ul/well in 1536-well white plates using a Multidrop dispenser. After the assay plates were incubated at a 37 C/5% CO2 incubator for 6 hours, 23 nL of compounds dissolved in DMSO, positive and negative controls or DMSO only was transferred to the assay plate by a pin tool. The plates were incubated at 37 C for 18 hours. 4 ul/well of One-Glo reagent was added into the assay plates using a Flying Reagent Dispenser. After 30-minute incubation at room temperature, the luminescence intensity in the plates was measured using a ViewLux plate reader.
Potency is the fitted concentration of half-maximal effect.

Q: Which Potency does the source give for Cc1cccc(N(C)C(=S)Oc2ccc3c(c2)CCC3)c1 here?
A: Its Potency is “inactive”.

Q: Which Potency does the source give for CCC(C)(C)OC here?
A: Its Potency is “inactive”.

Q: For c1cc(N(CC2CO2)CC2CO2)ccc1Cc1ccc(N(CC2CO2)CC2CO2)cc1 (stereo not given), which Potency is on record?
A: Its Potency is 27.3 µM (active).

Q: With C=C1c2cccc(O)c2C(O)=C2C(=O)[C@]3(O)C(O)=C(C(N)=O)C(=O)[C@@H](N(C)C)[C@@H]3[C@@H](O)[C@H]12 as the compound, how does the Potency read?
A: The Potency was “inactive”.

Q: Which Potency does the source give for NC(=O)c1ccncc1 here?
A: The Potency was “inactive”.

Q: Which Potency does the source give for CCCCC(CC)CN (stereo not given) here?
A: The Potency was “inactive”.

Q: Which Potency does the source give for C[C@@]12CCC[C@H]1[C@@H]1CC[C@H]3C[C@@H](O)CC[C@]3(C)[C@H]1CC2 here?
A: Its Potency is “inactive”.

Q: Which Potency does the source give for C=C(C)[C@@H]1CCC2=CCC[C@@H](C)[C@]2(C)C1 here?
A: The Potency was “inactive”.

Q: With Brc1cc2ccccc2c2ccccc12 as the compound, how does the Potency read?
A: Its Potency is 61.6 µM (active).

Q: With CC(=O)OCC(=O)NCCCOc1cccc(CN2CCCCC2)c1 as the compound, how does the Potency read?
A: The Potency was “inactive”.

Q: Which Potency does the source give for Oc1cccc(O)c1O here?
A: The Potency was “inactive”.

Q: Which Potency does the source give for CCCCCCCCC(CCCCCC)C(=O)O (stereo not given) here?
A: Its Potency is “inactive”.

Q: With CC1=C(Br)C(=O)C(Br)=C/C1=C(/c1ccccc1S(=O)(=O)O)c1cc(Br)c(O)c(Br)c1C as the compound, how does the Potency read?
A: The Potency was 16.5 µM (active).

Q: For CC1(C)[C@@H](OC(=O)CCC(=O)O)CC[C@]2(C)[C@H]3C(=O)C=C4[C@@H]5C[C@@](C)(C(=O)O)CC[C@]5(C)CC[C@@]4(C)[C@]3(C)CC[C@@H]12, which Potency is on record?
A: Its Potency is “inactive”.

Q: With Oc1c(I)cc(I)c2cccnc12 as the compound, how does the Potency read?
A: The Potency was “inactive”.

Q: For O=C=Nc1ccc(Cl)c(Cl)c1, which Potency is on record?
A: The Potency was “inactive”.

Q: With NC1[C@H]2CN(c3nc4c(cc3F)c(=O)c(C(=O)O)cn4-c3ccc(F)cc3F)C[C@@H]12 (stereo not given in full) as the compound, how does the Potency read?
A: The Potency was “inactive”.

Q: Which Potency does the source give for C[C@H]1C[C@H](O)c2ccsc2S1(=O)=O here?
A: Its Potency is “inactive”.

Q: Which Potency does the source give for CCCCCCC(C)(C)C(=O)O here?
A: Its Potency is “inactive”.

Q: With CCOC(=O)/C=C/C(=O)OCC as the compound, how does the Potency read?
A: The Potency was “inactive”.

Q: With C=Cc1ccc(S(=O)(=O)O)cc1 as the compound, how does the Potency read?
A: The Potency was “inactive”.

Q: For O=C(O)c1ccc(OCCCOc2ccc(C(=O)O)cc2)cc1, which Potency is on record?
A: The Potency was “inactive”.

Q: With C=C1C[C@@]23CC[C@H]4[C@@](C)(CCC[C@@]4(C)C(=O)O[C@@H]4O[C@H](CO)[C@@H](O)[C@H](O)[C@H]4O)[C@@H]2CC[C@]1(O[C@@H]1O[C@H](CO)[C@@H](O)[C@H](O[C@@H]2O[C@H](CO)[C@@H](O)[C@H](O)[C@H]2O)[C@H]1O[C@@H]1O[C@H](CO)[C@@H](O)[C@H](O)[C@H]1O)C3 as the compound, how does the Potency read?
A: The Potency was “inactive”.

Q: Which Potency does the source give for CCC(C)COC(C)=O (stereo not given) here?
A: Its Potency is “inactive”.

Q: For NCCNCCO, which Potency is on record?
A: Its Potency is “inactive”.

Q: With CC(=O)Nc1ccc(C)cc1C as the compound, how does the Potency read?
A: The Potency was “inactive”.

Q: Which Potency does the source give for O=Cc1c2ccccc2c(Cl)c2ccccc12 here?
A: Its Potency is 13.3 µM (active).

Q: With CCOC(=O)C1=C(C)NC(C)=C(C(=O)OC)C1c1cccc(Cl)c1Cl (stereo not given) as the compound, how does the Potency read?
A: Its Potency is “inactive”.

Q: With CC(CCC(=O)O)C(=O)O (stereo not given) as the compound, how does the Potency read?
A: Its Potency is “inactive”.

Q: Which Potency does the source give for O=C(O)CCCCCCCCCCCBr here?
A: Its Potency is “inactive”.

Q: For O=C1c2ccccc2C(=O)c2c(O)c(O)cc(O)c21, which Potency is on record?
A: The Potency was “inactive”.

Q: With O=C1Cc2cc(Cl)ccc2N1 as the compound, how does the Potency read?
A: Its Potency is “inactive”.

Q: Which Potency does the source give for CC(CO)CO here?
A: Its Potency is “inactive”.

Q: Which Potency does the source give for COc1cc(C(=O)NCCCCCC(=O)O)cc(OC)c1OC here?
A: The Potency was “inactive”.

Q: Which Potency does the source give for CN(C(=O)CN(CCO)CC(=O)N(C)C(C)(C)Cc1ccccc1)C(C)(C)Cc1ccccc1 here?
A: The Potency was “inactive”.

Q: Which Potency does the source give for CC(C)Nc1cccnc1N1CCN(C(=O)c2cc3cc(NS(C)(=O)=O)ccc3[nH]2)CC1 here?
A: Its Potency is “inactive”.

Q: With Cc1cc(O)ccc1O as the compound, how does the Potency read?
A: The Potency was “inactive”.

Q: For O=c1c(O)c(-c2ccc(O)cc2)oc2cc(O)cc(O)c12, which Potency is on record?
A: The Potency was “inactive”.

Q: Which Potency does the source give for C=C(C)C(=O)OCCOCCOC(=O)C(=C)C here?
A: The Potency was “inactive”.

Q: Which Potency does the source give for CCCCCC[C@@H](O)C/C=C\CCCCCCCC(=O)OCC(O)CO (stereo not given in full) here?
A: The Potency was “inactive”.
